# According to PubChem BioAssay AID1345083 (National Center for Advancing Translational Sciences (NCATS), 2018):
# In all, about 94,000 compounds went through this assay and about 6,200 (6.6%) were called active. Another 31% or so got no clear call; they are omitted. Calls come from the whole dose curve; as a rule, active = well fitted inhibition curve with a large enough effect; inconclusive = small, poorly fitted or top-dose-only effect; inactive = flat fitted curve, though single readings scatter. The full list was thinned out, with actives kept by preference.
# Test: Cytotoxic Profiling in HEK 293 Cell Line of Diverse Libraries Using Quantitative High-Throughput Screening; note: nearly all actives have a fitted effect of over 60% in size
# Settings: HEK 293 viability, ATP luminescence (CellTiter-Glo), 48-72 h; series mostly up to 115 µM; activity change, negative = cytotoxicity: at the top concentration
# From the text: Cell-based phenotypic screening is a commonly used approach to discover biological pathways, novel drug targets, chemical probes and high-quality hit-to-lead molecules. Many hits identified from high-throughput screening campaign are ruled out through a series of follow-up potency, selectivity/specificity, and cytotoxicity assays. Prioritization of molecules with little or no cytotoxicity for a more in-depth downstream evaluation influence the future direction of projects, so cytotoxicity profiling of the screening libraries at early stage is essential for increasing the likelihood of candidate success. In this study, we analyzed results from a cell-based cytotoxicity screening campaign, comprising nearly 10,000 compounds in NCATS annotated libraries, and over 100,000 compounds in a diversity library, evaluated in four normal cell lines (HEK 293, NIH 3T3, CRL-7250 and HaCat) and a cancer cell line (KB 3-1, a HeLa subline) with overall screening outcomes, hit rates, pan-activity and selectivity. For the annotated library, we also examined the primary targets and mechanistic pathways regularly associated with cell death. To our knowledge, this is the first study to use high-throughput screening to profile large libraries for cytotoxicity assessment in both normal and cancer cell lines. In summary, the results generated here constitutes a valuable resource for the scientific community and provides insight on identifying cytotoxic compounds with particular mechanisms of action, and prioritizing compounds with suitable cytotoxicity profile for further evaluation.
# HEK 293 cells were seeded into white 1536-well plates using a Multidrop Combi peristaltic dispenser (ThermoFisher, Waltham, MA) at a density of 250 cells/well in 5 uL of medium respectively. A pintool (Kalypsys) was used to transfer 23 nL of compound solution to the 1536-well assay plates. After 48 or 72 hr incubation at 37 degree Celsius, 5% CO2 and 95% humidity, 2.5 uL of CellTiter-Glo (Promega) was dispensed into each well using a dispenser (Aspect Automation, St. Paul, MN) with solenoid valves (Lee Valves, Westbrook CT). Plates were left at room temperature for 10 min before imaging the ATP-coupled luminescence using a ViewLux microplate imager (PerkinElmer, Waltham, MA).
# % is set by controls: 0 for no effect and ±100 for the full control effect; potency is the fitted concentration of half-maximal effect.
Compound,"activity change, negative = cytotoxicity",Potency,outcome
CCCNC(=O)CCC1CCN(C(=O)c2ccc(C)cc2)CC1,5.93% (inactive),–,–
CC(=O)N1CCN(C(=O)c2cc(-c3cccc(F)c3)nc3c2cnn3C)CC1,–,–,inactive
CCC(C(=O)NCCn1ccn2nc(-c3ccc(F)cc3)cc2c1=O)c1ccccc1 (configuration not stated),–,20 µM (active),–
Cc1cc(Cl)ccc1-c1ccc(CN)cc1,–,31.6 µM (active),–
COc1ccc(CCNC(=O)C2CC(=O)N(c3n[nH]c4cccc(F)c34)C2)cc1 (configuration not stated),8.78% (inactive),–,–
O=C(Nc1cccc(-n2cccn2)c1)C1CCCN(C2CCN(Cc3ccco3)CC2)C1 (configuration not stated),-1.69% (inactive),–,–
O=S(=O)(c1ccccc1)N1CCC(CCOc2ccccc2)C1 (configuration not stated),–,79.4 µM (active),–
CN1c2cc(C(=O)Nc3ccccc3)ccc2C(=O)N2CCCCCC21 (configuration not stated),–,79.4 µM (active),–
O=C(Nc1cccnc1)O[C@H]1COCCN(c2nc3ccccc3s2)C1,–,–,inactive
CC(=O)N[C@@H]1CN(Cc2cn[nH]c2-c2ccc(F)cc2)C[C@H]1CO,-18.7% (inactive),–,–
N#Cc1ccc(-c2nc(C(=O)NC3CCCCCC3)no2)cc1,5.1% (inactive),–,–
CC1=C[C@@H](CN2CCN(CCO)CC2)[C@H](C(C)C)C[C@H]1Cc1nnc(-c2ccc(C)cc2)o1,–,31.6 µM (active),–
O=C1CN(C(=O)c2ccc(-n3cccn3)cc2)CC(OCc2ccccc2)CN1Cc1cccnc1 (configuration not stated),0.591% (inactive),–,–
COc1ccccc1Nc1ccnc(N2CCC(C(=O)NCc3ccc(C(F)(F)F)cc3)CC2)n1,–,31.6 µM (active),–
Cc1ncsc1CCC(=O)N[C@@H]1COCC[C@@H]1Oc1cccc(F)c1,–,–,inactive
CCn1cnnc1CC1CCN(C(=O)C2CCN(Cc3nc(-c4cccc(C)c4)oc3C)CC2)CC1,–,–,inactive
Cc1ccccc1CN1Cc2nc(NCc3ccncc3)ccc2OCC1=O,–,89.1 µM (active),–
O=C(NCC1CCNCC1)c1ccc(C2CCNC2)cc1 (configuration not stated),-14.4% (inactive),–,–
CSc1ccc(-c2cccc(CN3CCC(N[S+](=O)([O-])c4cccs4)CC3)c2)cc1,–,22.4 µM (active),–
O=[S+]([O-])(c1ccccc1)N1CCCC2(CC(c3ccccn3)=NO2)C1 (configuration not stated),-4.29% (inactive),–,–
CN(C)C[C@@H]1CN(c2ncccn2)C[C@H]1NC(=O)c1cc(Cl)ccc1F,2.99% (inactive),–,–
CNc1nc(N2CC[C@H](N3CCN(C)CC3)[C@H](CCC(=O)O)C2)ncc1F,3.05% (inactive),–,–
O=C(c1ccc(F)cc1)N1CCC2(CC1)CCN(Cc1cccs1)c1ccccc1O2,–,44.7 µM (active),–
Cc1ccc(S(=O)(=O)Cc2noc([C@@H]3C[C@@H](O)CN3Cc3cccs3)n2)cc1,-16.9% [at 172 µM] (inactive),–,–
CCNC(=O)C1(CCO)CCN(c2ncccn2)C1 (configuration not stated),-4.15% (inactive),–,–
Cc1ccc(C(=O)NC2CCN(c3cc(-c4cccs4)[nH]n3)C2)cc1 (configuration not stated),-25.9% (inactive),–,–

Compound,"activity change, negative = cytotoxicity",Potency,outcome
Cc1nonc1OCCNC1CCC2(CCNCC2)CC1,-20.4% (inactive),–,–
COc1cccc(-c2cn(C3CCN(C(=O)c4ccc(Cl)cc4)CC3)c(=O)[nH]2)c1,-23.2% (inactive),–,–
CC(Cn1cncn1)Nc1nc(-c2ccncc2)nc2c1cnn2C (configuration not stated),0.89% (inactive),–,–
CC(C)S(=O)(=O)N1CCC(N2CC(OCC3CC3)C23CCCCC3)CC1 (configuration not stated),-25.7% (inactive),–,–
c1cncc(CN2CC(Oc3ccc4c(c3)OCO4)C2)c1,–,–,inactive [at 172 µM]
COc1cccc(N2C(=O)NC(=NC3CCCC3)C23CCN(C(=O)c2ccc(C)cc2)C3)c1 (configuration not stated),-2.27% (inactive),–,–
CCC(=O)N1Cc2ccccc2CC2(CCCN2C)C1 (configuration not stated),-18.2% [at 172 µM] (inactive),–,–
CC(=O)NCC(=O)N1Cc2ccccc2CC2(CCCN2Cc2cccnc2)C1 (configuration not stated),-9.93% (inactive),–,–
CC(C)C1=NOC2(CCN(C(=O)c3ccccc3F)C2)C1 (configuration not stated),–,–,inactive [at 172 µM]
Cn1ncc2c(C(=O)NC3CCCCC3)cc(-c3cccnc3)nc21,–,–,inactive
COc1ccc(CC(=O)NC2CCN(c3ccc4nnc(C)n4n3)CC2)cc1,4.27% (inactive),–,–
Cc1nn(-c2ccccc2)c2c1C(C(C)C)N(C1CN(C(=O)c3ccc(Cl)nc3)C1)C2=O (configuration not stated),–,–,inactive
O=C(c1ccoc1)N1CCCN(C(=O)C2COc3ccccc3C2)CC1 (configuration not stated),-24.8% (inactive),–,–
COc1ccc(-c2ccc3c(n2)CN(CCOc2ccccc2)C(=O)CO3)cc1F,–,79.4 µM (active),–
O=C(c1ccccc1Cl)N1CCCN(c2cc(-c3ccc(F)cc3)[nH]n2)CC1,–,44.7 µM (active),–
COc1ccc(-n2nc(C3CCN(Cc4ccccn4)CC3)[nH]c2=O)cc1,–,12.6 µM (active),–
Cc1nn(-c2ccccc2)c2c1C(C)N(C1CN(C(=O)Nc3ccccc3)C1)C2=O (configuration not stated),-21.4% (inactive),–,–
O=C(c1cccnc1)N1CCC(Nc2cccnc2)C1 (configuration not stated),3.04% (inactive),–,–
CN1C(=O)C(CC(=O)NCc2ccccc2F)Sc2ncccc21 (configuration not stated),25.8% (inactive),–,–
O=C(NCc1cccs1)c1nc(-c2cc(Cl)cc(Cl)c2)c2ccccn12,–,–,inactive
CN(C)CC(=O)N1CC[C@H]2COC(=O)N2c2ccccc2C1,-3.61% [at 172 µM] (inactive),–,–
CCCc1nc(NCC(c2ccccn2)N2CCOCC2)c2cnn(C)c2n1 (configuration not stated),-0.509% (inactive),–,–
CCc1nc(-c2c3n(c(=O)n(CC(=O)Nc4cccc(Cl)c4C)c2=O)CCCC3)no1,–,–,inactive
CCc1noc(-c2cccn3c(CNC(=O)c4cccc(Cl)c4)nnc23)n1,-11.2% (inactive),–,–
COC(=O)[C@H]1CCCN1C(=O)[C@@H]1C[C@@H](NS(=O)(=O)c2cccs2)CCN1C(=O)COCC(=O)O,2.93% (inactive),–,–
O=C(CN1CCCC1=O)NC1CCCc2nc(-c3ccccc3)ncc21 (configuration not stated),7.55% (inactive),–,–
